The text below walks through data of PubChem BioAssay (Tox21).

Results filed as inconclusive are left out. A call without a number means that no potency is given here. Unmarked numbers belong to inactive results. Active and inactive are the calls of the source. Unless noted, the call rests on the fitted dose curve; in most records, active means well fitted cell-killing curve with a large enough effect in the repeat runs; inconclusive means weak or mixed curves, or effect the other way; inactive means flat fitted curve, though single readings scatter.

System in one assay: not listed separately
The assay can be described thus: qHTS assay to identify small molecule that activate the aryl hydrocarbon receptor (AhR) signaling pathway - cell viability counter screen (AID 743086). Further: nearly all actives have a fitted effect of over 45% in size. Further: potency means the concentration at half of the fitted maximal effect. The note with it: HepG2-AhR-luc viability, CellTiter-Fluor, 24 h; series mostly up to 70.3 µM; viability change, negative = cytotoxic: at the top concentration. The gist of the method: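 Cytotoxicity counter screen: CellTiter-Fluor signal (30 min, 37 C) in 4000 HepG2 cells/well carrying the DRE-luciferase reporter, following 24 h compound exposure at 37 C.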
In the case of `COC(=O)Nc1nc2ccc(Sc3ccccc3)cc2[nH]1`, the Potency result is “inactive”.

Regarding `CCCCOCCOCCOC(=O)CCCCC(=O)OCCOCCOCCCC`, the Potency entry is “inactive”.

With `CCCCCCCCC`, the Potency entry is “inactive”.

`OC[C@@H](O)[C@H](O)[C@H](O)[C@@H](O)CO`: the Potency result was “inactive”.

As to `CC(C)Cc1ccccc1`, the Potency result was “inactive”.

With `CC1=C(CC(=O)O)c2cc(F)ccc2/C1=C\c1ccc(S(C)=O)cc1` (stereo not given), the Potency result is “inactive”.

Regarding `CCCCCC/C=C/CCCCCCCC(=O)O`, the Potency entry was “inactive”.

Consider `O=S(=O)(Oc1ccc(Cl)cc1Cl)c1ccccc1`, for which the Potency result was “inactive”.

For `O=[N+]([O-])c1cccc(Cl)c1`, the Potency entry is “inactive”.

Regarding `Cc1cc(O)c2c(c1)C(=O)c1cc(O)cc(O)c1C2=O`, the “viability change, negative = cytotoxic” value was -5.2%.

On to `CCCCCCCCCCCCOCC1CO1` (stereo not given), for which the Potency result was “inactive”.

`Cc1ccc(C)c(C)c1`: the Potency result is “inactive”.

On to `OC1CCCC1`, for which the Potency result is “inactive”.

With `NC(=O)/N=N/C(N)=O`, the Potency entry is “inactive”.

As to `c1ccc2ccccc2c1`, the Potency result was “inactive”.

For the compound `CC1(C)O[C@@H]2C[C@H]3[C@@H]4C[C@H](F)C5=CC(=O)CC[C@]5(C)[C@H]4[C@@H](O)C[C@]3(C)[C@]2(C(=O)CO)O1`, the Potency entry is “inactive”.

For the compound `Cc1ccc(C(=O)O)o1`, the Potency result was “inactive”.

With `C=C(C#N)C(=O)OCC`, the Potency result was “inactive”.

In the case of `O=C(c1ccc(O)cc1)c1ccc(O)cc1O`, the Potency result was “inactive”.

Turning to `Nc1cc(-c2ccncc2)c[nH]c1=O`, the Potency entry is “inactive”.

For the compound `CC1=C(/C=C/C(C)=C/C=C/C(C)=C/CO)C(C)(C)CCC1`, the Potency entry was “inactive”.

For `O=C(c1cc(O)c(O)c(O)c1)c1ccc(O)c(O)c1O`, the Potency was 30.5 µM (active).

Turning to `O=S(=O)(O)CCS`, the Potency result is “inactive”.

As to `OCC1CCCO1` (stereo not given), the Potency entry was “inactive”.

As for `Cc1ccc(N)c(S(=O)(=O)O)c1`, the Potency result is “inactive”.

Regarding `C/C=C(C)/C=C/C=C(C)C`, the Potency entry is “inactive”.

On to `NCCc1ccc(O)c(O)c1`, for which the Potency entry is “inactive”.

In the case of `CCCCC(CC)COC(=O)/C=C\C(=O)OCC(CC)CCCC` (stereo not given), the Potency entry was “inactive”.

As for `CCOC(=O)C1OC1c1ccccc1` (stereo not given), the Potency entry was “inactive”.

For the compound `CC1COc2ccccc2N1C(=O)C(Cl)Cl` (stereo not given), the Potency result is “inactive”.

As for `O=C(O)c1cc(-c2ccccc2)nc2ccccc12`, the Potency entry is “inactive”.

For `CCCCC/C=C\C/C=C\CCCCCCCC(=O)OC`, the Potency result is “inactive”.

In the case of `Nc1nc2ncc(CNc3ccc(C(=O)N[C@@H](CCC(=O)O)C(=O)O)cc3)nc2c(=O)[nH]1`, the Potency result was “inactive”.

Turning to `O=[N+]([O-])C(CO)(CO)CO`, the Potency result is “inactive”.

Consider `NS(=O)(=O)c1cc2c(cc1Cl)NC=NS2(=O)=O`, for which the Potency result was “inactive”.

Take `CCC(=O)O`: the Potency result was “inactive”.

Turning to `NCCNCCNCCNCCN`, the Potency result is “inactive”.

Take `CCOC(=O)[C@H](CCc1ccccc1)N[C@@H](C)C(=O)N1Cc2ccccc2C[C@H]1C(=O)O`: the Potency result was “inactive”.

On to `O=C(Oc1ccccc1)c1ccc(O)cc1`, for which the Potency entry was “inactive”.

For a further assay, the target named is Peroxisome proliferator-activated receptor gamma (Homo sapiens) (UniProt P37231). The assay can be described thus: qHTS assay to identify small molecule agonists of the peroxisome proliferator-activated receptor gamma (PPARg) signaling pathway (AID 743094; active means well fitted activation curve with a large enough effect in the signal ratio in the repeat runs, not every such curve was filed as active; the % refers to the signal ratio). Conditions: HEK293H PPARg-UAS-bla, beta-lactamase FRET ratio, 17 h; series mostly up to 57 µM; activation: at the top concentration. Put shortly: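 GeneBLAzer PPARg UAS-bla HEK293H cells were plated, rested 5 h, then exposed to compounds for 17 h at 37C. Beta-lactamase activity was read by LiveBLAzer B/G FRET substrate fluorescence after 1 h at room temperature.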
Sequence of Peroxisome proliferator-activated receptor gamma (Homo sapiens) (P37231 whole entry, looked up): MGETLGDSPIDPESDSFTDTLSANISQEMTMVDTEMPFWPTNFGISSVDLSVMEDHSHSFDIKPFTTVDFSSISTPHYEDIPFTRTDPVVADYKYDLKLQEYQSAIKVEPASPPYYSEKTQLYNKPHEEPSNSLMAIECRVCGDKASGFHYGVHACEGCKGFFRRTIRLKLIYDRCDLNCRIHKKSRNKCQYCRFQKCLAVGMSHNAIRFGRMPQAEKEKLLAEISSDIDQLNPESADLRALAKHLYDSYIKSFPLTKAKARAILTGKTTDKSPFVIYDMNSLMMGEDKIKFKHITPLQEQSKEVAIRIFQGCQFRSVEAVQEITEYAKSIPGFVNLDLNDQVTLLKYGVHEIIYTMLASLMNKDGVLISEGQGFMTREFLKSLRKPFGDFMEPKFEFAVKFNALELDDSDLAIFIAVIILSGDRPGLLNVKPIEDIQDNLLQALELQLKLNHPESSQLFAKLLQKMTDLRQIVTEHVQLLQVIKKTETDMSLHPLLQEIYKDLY
Take `COC(=O)Nc1nc2ccc(Sc3ccccc3)cc2[nH]1`: the result was inactive.

`CCCCOCCOCCOC(=O)CCCCC(=O)OCCOCCOCCCC`: the result was inactive.

For the compound `CCCCCCCCC`, the “activation” value was -2.56%.

On to `OC[C@@H](O)[C@H](O)[C@H](O)[C@@H](O)CO`, for which the result was inactive.

On to `CC(C)Cc1ccccc1`, for which the outcome was inactive.

As to `CC1=C(CC(=O)O)c2cc(F)ccc2/C1=C\c1ccc(S(C)=O)cc1` (stereo not given), the result was inactive.

Turning to `CCCCCC/C=C/CCCCCCCC(=O)O`, the “activation” value is 1.26%.

Take `O=S(=O)(Oc1ccc(Cl)cc1Cl)c1ccccc1`: the result was inactive.

With `O=[N+]([O-])c1cccc(Cl)c1`, the outcome was inactive.

Regarding `Cc1cc(O)c2c(c1)C(=O)c1cc(O)cc(O)c1C2=O`, the “activation” value is -2.56%.

In the case of `CCCCCCCCCCCCOCC1CO1` (stereo not given), the result was inactive.

Take `Cc1ccc(C)c(C)c1`: the result was inactive.

Take `OC1CCCC1`: the outcome was inactive.

Turning to `NC(=O)/N=N/C(N)=O`, the outcome was inactive.

Regarding `c1ccc2ccccc2c1`, the result was inactive.

For the compound `CC1(C)O[C@@H]2C[C@H]3[C@@H]4C[C@H](F)C5=CC(=O)CC[C@]5(C)[C@H]4[C@@H](O)C[C@]3(C)[C@]2(C(=O)CO)O1`, the outcome was inactive.

As to `Cc1ccc(C(=O)O)o1`, the “activation” value was -8.29% [at 78.9 µM].

With `C=C(C#N)C(=O)OCC`, the outcome was inactive.

Turning to `O=C(c1ccc(O)cc1)c1ccc(O)cc1O`, the outcome was inactive.

For the compound `Nc1cc(-c2ccncc2)c[nH]c1=O`, the result was inactive.

On to `CC1=C(/C=C/C(C)=C/C=C/C(C)=C/CO)C(C)(C)CCC1`, for which the outcome was inactive.

Turning to `O=S(=O)(O)CCS`, the result was inactive.

`OCC1CCCO1` (stereo not given): the result was inactive.

As to `Cc1ccc(N)c(S(=O)(=O)O)c1`, the “activation” value was -6.47%.

On to `C/C=C(C)/C=C/C=C(C)C`, for which the outcome was inactive.

As to `NCCc1ccc(O)c(O)c1`, the outcome was inactive.

With `CCCCC(CC)COC(=O)/C=C\C(=O)OCC(CC)CCCC` (stereo not given), the outcome was inactive.

Regarding `CCOC(=O)C1OC1c1ccccc1` (stereo not given), the “activation” value is 1.04%.

Consider `CCCCC/C=C\C/C=C\CCCCCCCC(=O)OC`, for which the result was inactive.

For the compound `Nc1nc2ncc(CNc3ccc(C(=O)N[C@@H](CCC(=O)O)C(=O)O)cc3)nc2c(=O)[nH]1`, the result was inactive.

As for `O=[N+]([O-])C(CO)(CO)CO`, the result was inactive.

On to `NS(=O)(=O)c1cc2c(cc1Cl)NC=NS2(=O)=O`, for which the outcome was inactive.

`CCC(=O)O`: the outcome was inactive.

Take `NCCNCCNCCNCCN`: the outcome was inactive.

On to `CCOC(=O)[C@H](CCc1ccccc1)N[C@@H](C)C(=O)N1Cc2ccccc2C[C@H]1C(=O)O`, for which the result was inactive.

Regarding `O=C(Oc1ccccc1)c1ccc(O)cc1`, the result was inactive.

Another assay has the same target. As to the kind of experiment: qHTS assay to identify small molecule antagonists of the peroxisome proliferator-activated receptor gamma (PPARg) signaling pathway (AID 743191; calls by dose curve; further: nearly all actives have a fitted effect of over 30% in size; further: potency means the concentration at half of the fitted maximal effect). Conditions: HEK293H PPARg-UAS-bla, beta-lactamase ratio, antagonist, 17 h; series mostly up to 62.6 µM; ratio activity, negative = inhibition: at the top concentration. The gist of the method: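 Beta-lactamase reporter under UAS control in HEK293H PPARg-bla cells; compound treatment 17 h at 37C. Read-out: fluorescence intensity after 1 h room-temperature incubation with LiveBLAzer B/G FRET substrate.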
As to `CCCCOCCOCCOC(=O)CCCCC(=O)OCCOCCOCCCC`, the “ratio activity, negative = inhibition” value is 9.74%.

On to `CCCCCCCCC`, for which the Potency entry was “inactive”.

In the case of `OC[C@@H](O)[C@H](O)[C@H](O)[C@@H](O)CO`, the Potency result was “inactive”.

Turning to `CC(C)Cc1ccccc1`, the Potency entry is “inactive”.

With `O=S(=O)(Oc1ccc(Cl)cc1Cl)c1ccccc1`, the Potency result was “inactive”.

Take `O=[N+]([O-])c1cccc(Cl)c1`: the “ratio activity, negative = inhibition” value was -4.11%.

On to `CCCCCCCCCCCCOCC1CO1` (stereo not given), for which the Potency entry was “inactive”.

Consider `OC1CCCC1`, for which the Potency result was “inactive”.

For the compound `c1ccc2ccccc2c1`, the Potency result was “inactive”.

For the compound `Cc1ccc(C(=O)O)o1`, the “ratio activity, negative = inhibition” value is -1.55%.

Consider `Nc1cc(-c2ccncc2)c[nH]c1=O`, for which the Potency entry was “inactive”.

On to `O=C(c1cc(O)c(O)c(O)c1)c1ccc(O)c(O)c1O`, for which the “ratio activity, negative = inhibition” value was 19.4%.

As for `O=S(=O)(O)CCS`, the “ratio activity, negative = inhibition” value is -25.2%.

As for `OCC1CCCO1` (stereo not given), the “ratio activity, negative = inhibition” value was -0.305% [at 81.1 µM].

For the compound `Cc1ccc(N)c(S(=O)(=O)O)c1`, the Potency entry is “inactive”.

For the compound `NCCc1ccc(O)c(O)c1`, the Potency entry was “inactive”.

Turning to `CCCCC(CC)COC(=O)/C=C\C(=O)OCC(CC)CCCC` (stereo not given), the “ratio activity, negative = inhibition” value was 3.7%.

On to `CCOC(=O)C1OC1c1ccccc1` (stereo not given), for which the “ratio activity, negative = inhibition” value is 19.9% [at 81.1 µM].

With `CC1COc2ccccc2N1C(=O)C(Cl)Cl` (stereo not given), the Potency is 24.5 µM (active).

With `O=C(O)c1cc(-c2ccccc2)nc2ccccc12`, the “ratio activity, negative = inhibition” value was -13.4%.

As to `O=[N+]([O-])C(CO)(CO)CO`, the “ratio activity, negative = inhibition” value is 5.02%.

With `NS(=O)(=O)c1cc2c(cc1Cl)NC=NS2(=O)=O`, the Potency entry is “inactive”.

Consider `CCC(=O)O`, for which the “ratio activity, negative = inhibition” value was -2.52% [at 29.1 µM].

Regarding `CCOC(=O)[C@H](CCc1ccccc1)N[C@@H](C)C(=O)N1Cc2ccccc2C[C@H]1C(=O)O`, the Potency result was “inactive”.

For `O=C(Oc1ccccc1)c1ccc(O)cc1`, the “ratio activity, negative = inhibition” value was -8% [at 81.1 µM].
